According to PubChem BioAssay:
Activity calls are given as the source filed them. Unless noted, how the calls were made is not given here.

What was measured:
[1] = system: Wnt5a (protein binding on small-molecule microarray); test: Wnt5a binders on small-molecule microarray, primary screen, biophysical, 635/667 nm fluorescence (AID 1142); conditions: 635 nm fluorescence, higher = more signal;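 further: fluorescence read at 667 nm with signal to noise per printed feature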
[2] = cell viability in Huh7 cells, primary screen, cytotoxicity control for HCV replication inhibitor project, CellTiter-Glo luminescence, basal, 48 h (AID 1143); conditions: Huh7 HCV replicon, higher = more signal, called active from +8 up or from −8 down;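 further: Huh7 hepatoma cells carrying a hepatitis C replication reporter with no stimulus; test concentration not given here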
[3] = P. aeruginosa biofilm formation inhibitors, primary screen, PAO1 strain, BacTiter-Glo luminescence, LB-PBS (AID 1144); conditions: 12 h, higher = more signal
[4] = CREB reporter modulators without forskolin, primary screen, cell-based, PC12, CRE-LacZ reporter, unstimulated (AID 1145); conditions: no forskolin, luminescence, 4.5 h, higher = more signal, called active from +8 up or from −8 down
[5] = CREB reporter modulators under forskolin, primary screen, cell-based, PC12, CRE-LacZ reporter, forskolin-stimulated (AID 1146); conditions: luminescence, 4.5 h, higher = more signal, called active from +8 up or from −8 down;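 further: PC12 cells with 6xCRE LacZ reporter stimulated by forskolin 10 µM; beta-galactosidase reporter signal reflecting CREB driven transcription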
[6] = biological target: Streptavidin (Streptomyces avidinii) (UniProt P22629); test: streptavidin binders on small-molecule microarray, primary screen, artefact control for SMM compound annotation, biophysical, 635/667 nm fluorescence (AID 1147); conditions: streptavidin binding, higher = more signal;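 further: signal reflects streptavidin binding to arrayed compounds as a control protein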
Streptavidin (Streptomyces avidinii), sequence (P22629 whole entry, looked up): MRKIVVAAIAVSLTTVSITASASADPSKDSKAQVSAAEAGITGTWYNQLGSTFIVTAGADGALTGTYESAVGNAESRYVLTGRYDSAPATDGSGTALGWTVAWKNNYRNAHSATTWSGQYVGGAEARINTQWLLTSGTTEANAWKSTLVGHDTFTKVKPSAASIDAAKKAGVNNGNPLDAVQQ

[7] = small-molecule binders of probe aInhba, primary screen, biochemical, small-molecule microarray, 635/667 nm fluorescence (AID 1148); conditions: higher = more signal;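 further: score merges 667nm spot fluorescence with signal-to-noise for antibody binding to printed compounds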
Torsin-1A (Homo sapiens) [8] = biological target: Torsin-1A (Homo sapiens) (UniProt O14656); test: torsin A binders from cell lysate, primary screen, small-molecule microarray, wild-type, 635/667 nm (AID 1149); conditions: COS7 hTOR1A-WT lysate, 635 nm fluorescence, higher = more signal
Torsin-1A (Homo sapiens), sequence (O14656 whole entry, looked up): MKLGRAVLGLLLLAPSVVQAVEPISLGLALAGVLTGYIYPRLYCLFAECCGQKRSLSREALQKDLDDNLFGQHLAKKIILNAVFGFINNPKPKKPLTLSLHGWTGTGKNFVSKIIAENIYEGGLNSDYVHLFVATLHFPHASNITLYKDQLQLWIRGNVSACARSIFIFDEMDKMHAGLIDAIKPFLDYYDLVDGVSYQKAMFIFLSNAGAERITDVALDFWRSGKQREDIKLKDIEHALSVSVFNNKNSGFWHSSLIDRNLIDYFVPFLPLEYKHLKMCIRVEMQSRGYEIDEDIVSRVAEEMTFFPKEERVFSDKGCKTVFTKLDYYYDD

Torsin-1A (Homo sapiens) [9] = biological target: Torsin-1A (Homo sapiens) (UniProt O14656); test: small-molecule binders of mutant TOR1A in lysate, primary screen, cell lysate, small-molecule microarray, COS7 lysate, 635/667 nm fluorescence (AID 1150); conditions: COS7 hTOR1A mutant lysate, 635 nm fluorescence, higher = more signal;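 further: score pools 667 nm emission and signal to noise measuring lysate protein binding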
[10] = system: Sonic hedgehog protein (Shh); test: small-molecule binders of Shh protein, primary screen, biochemical, small-molecule microarray, 635/667 nm fluorescence (AID 1151); conditions: small-molecule microarray binding, 635 nm fluorescence; higher = more signal;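 further: Shh protein binding to compounds spotted on small-molecule microarray slides; score combines spot fluorescence intensity with signal-to-noise across triplicate slides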
[11] = E. coli DRC41 culture turbidity changes, primary screen, E. coli filamentation inducer project, strain DRC41, OD650, 48 h (AID 1152);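 further: E. coli MC1000 strain DRC41 lacking acrAB efflux pump and sulA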; conditions: E. coli DRC41 (acrAB sulA), higher = more signal, called active from +8 up or from −8 down
[12] = small-molecule binders of probe aLefty1, primary screen, biochemical, small-molecule microarray, 635/667 nm fluorescence (AID 1153); conditions: higher = more signal;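 further: score merges spot fluorescence with signal-to-noise ratio from the scanned slide images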
[13] = PSAC antagonists in infected red cells, primary screen, cell-based, P. falciparum Indochina, OD700, 1 h (AID 1154); conditions: P. falciparum Indochina infected RBC osmotic lysis, higher = more signal, called active from +8 up or from −8 down
[14] = PSAC antagonists in infected red cells, primary screen, cell-based, P. falciparum Indochina, OD700, 2 h (AID 1155);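 further: lysis reports solute entry through the parasite surface anion channel PSAC; channel blockers reduce lysis of infected cells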; conditions: P. falciparum Indochina infected erythrocytes, osmotic lysis OD700; higher = more signal, called active from +8 up or from −8 down
[15] = osmotic lysis modulators in infected erythrocytes, primary screen, PSAC antagonist project, cell-based, P. falciparum Indochina, OD700, 3 h (AID 1156); conditions: higher = more signal, called active from +8 up or from −8 down
[16] = PSAC antagonists in infected red cells, primary screen, cell-based, P. falciparum Indochina, OD700, 18 h (AID 1157); conditions: P. falciparum Indochina infected erythrocytes, osmotic lysis OD700, 18 h; higher = more signal, called active from +8 up or from −8 down
[17] = modulators of S6 phosphorylation in cells, primary screen, cell-based, A549, cytoblot, luminescence, serum-stimulated (AID 1158); conditions: A549 phospho-S6 cytoblot, 5 h, higher = more signal;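 further: serum-stimulated A549 lung adenocarcinoma cells; signal is phosphorylated S6 detected by cytoblot immunostaining with HRP secondary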
[18] = biological target: NADPH oxidase 2 (Homo sapiens) (UniProt P04839); test: NOX2-dependent H2O2 signal modulators, primary screen, NOX inhibitor project, cell-based, HEK293-NOX2, PMA-stimulated, Amplex Red fluorescence (AID 1159); conditions: 45 min, higher = more signal, called active from +8 up or from −8 down; further: test concentration not given here
NADPH oxidase 2 (Homo sapiens), sequence (P04839 whole entry, looked up): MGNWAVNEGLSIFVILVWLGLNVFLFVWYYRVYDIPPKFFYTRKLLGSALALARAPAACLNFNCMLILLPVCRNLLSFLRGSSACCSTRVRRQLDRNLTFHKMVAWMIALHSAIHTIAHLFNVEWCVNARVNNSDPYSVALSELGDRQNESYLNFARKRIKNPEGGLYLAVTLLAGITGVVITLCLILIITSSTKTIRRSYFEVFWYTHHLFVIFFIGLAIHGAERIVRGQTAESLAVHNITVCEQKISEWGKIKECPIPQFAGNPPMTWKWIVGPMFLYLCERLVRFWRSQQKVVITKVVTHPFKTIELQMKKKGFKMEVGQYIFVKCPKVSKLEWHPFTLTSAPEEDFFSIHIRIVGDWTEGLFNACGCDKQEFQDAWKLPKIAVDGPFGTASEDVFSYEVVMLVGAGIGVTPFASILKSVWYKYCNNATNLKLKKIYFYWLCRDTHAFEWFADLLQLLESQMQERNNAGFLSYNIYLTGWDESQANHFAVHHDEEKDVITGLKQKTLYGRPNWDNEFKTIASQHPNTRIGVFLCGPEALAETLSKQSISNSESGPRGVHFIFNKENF

[19] = biological target: NADPH oxidase 4 (Homo sapiens) (UniProt Q9NPH5); test: NOX4-dependent H2O2 signal modulators, primary screen, NOX inhibitor project, cell-based, HEK293-NOX4, tetracycline-induced, Amplex Red fluorescence (AID 1160); conditions: 45 min, higher = more signal, called active from +8 up or from −8 down
NADPH oxidase 4 (Homo sapiens), sequence (Q9NPH5 whole entry, looked up): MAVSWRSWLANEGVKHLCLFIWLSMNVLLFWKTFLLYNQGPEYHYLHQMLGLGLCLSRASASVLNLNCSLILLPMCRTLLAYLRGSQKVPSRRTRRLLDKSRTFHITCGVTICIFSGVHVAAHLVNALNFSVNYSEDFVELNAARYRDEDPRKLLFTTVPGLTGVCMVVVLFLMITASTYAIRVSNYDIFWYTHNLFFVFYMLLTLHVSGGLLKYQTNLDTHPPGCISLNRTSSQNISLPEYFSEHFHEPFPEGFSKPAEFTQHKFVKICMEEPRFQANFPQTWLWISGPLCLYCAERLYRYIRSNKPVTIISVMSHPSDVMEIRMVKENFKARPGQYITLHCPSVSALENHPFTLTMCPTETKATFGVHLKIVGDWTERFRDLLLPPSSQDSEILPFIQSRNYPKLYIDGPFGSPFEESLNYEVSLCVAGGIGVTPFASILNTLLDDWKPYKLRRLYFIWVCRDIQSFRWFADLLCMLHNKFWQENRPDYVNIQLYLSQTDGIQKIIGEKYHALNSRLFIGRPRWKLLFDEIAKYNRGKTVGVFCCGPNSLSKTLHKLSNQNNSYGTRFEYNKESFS

[20] = biological target: NADPH oxidase 5 (Homo sapiens) (UniProt Q96PH1); test: NOX5-dependent H2O2 signal modulators, primary screen, NOX inhibitor project, cell-based, HEK293-NOX5, Amplex Red fluorescence (AID 1161); conditions: HEK293-NOX5, ionomycin, 45 min, higher = more signal
NADPH oxidase 5 (Homo sapiens), sequence (Q96PH1 whole entry, looked up): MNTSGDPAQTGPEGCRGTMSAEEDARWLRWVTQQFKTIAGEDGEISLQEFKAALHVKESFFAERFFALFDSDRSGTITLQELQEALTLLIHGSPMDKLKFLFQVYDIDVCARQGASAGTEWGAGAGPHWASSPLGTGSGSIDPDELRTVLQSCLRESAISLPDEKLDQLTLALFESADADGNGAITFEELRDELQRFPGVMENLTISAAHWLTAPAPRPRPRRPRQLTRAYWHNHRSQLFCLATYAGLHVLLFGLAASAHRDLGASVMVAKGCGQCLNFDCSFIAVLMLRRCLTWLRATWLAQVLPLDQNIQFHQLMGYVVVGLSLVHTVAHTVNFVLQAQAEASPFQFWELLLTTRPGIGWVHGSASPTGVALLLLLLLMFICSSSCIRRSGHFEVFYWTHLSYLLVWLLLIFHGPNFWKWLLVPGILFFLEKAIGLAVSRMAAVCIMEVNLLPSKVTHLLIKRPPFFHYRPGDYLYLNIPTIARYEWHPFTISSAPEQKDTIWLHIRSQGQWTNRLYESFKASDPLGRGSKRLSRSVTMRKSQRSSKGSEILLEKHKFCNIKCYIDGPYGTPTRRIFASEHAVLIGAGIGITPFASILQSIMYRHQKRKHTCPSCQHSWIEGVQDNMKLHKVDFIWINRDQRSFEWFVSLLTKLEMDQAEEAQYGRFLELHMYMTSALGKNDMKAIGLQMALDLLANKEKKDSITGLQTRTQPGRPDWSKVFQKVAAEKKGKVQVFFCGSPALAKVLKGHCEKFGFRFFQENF

Row | SMILES | composite z-score [1] | z-score [2] | z-score [3] | z-score [4] | z-score [5] | composite z-score [6] | composite z-score [7] | composite z-score (Torsin-1A (Homo sapiens) [8]) | composite z-score (Torsin-1A (Homo sapiens) [9]) | composite z-score [10] | z-score [11] | composite z-score [12] | z-score [13] | z-score [14] | z-score [15] | z-score [16] | z-score [17] | z-score [18] | z-score [19] | z-score [20]
1 | CC(C)=NO[C@H](C)c1cn([C@@H]2COC[C@H]2O)nn1 | 0.185 | 0.495 (inactive) | -1.16 (inactive) | 0.099 (inactive) | -0.0851 (inactive) | -0.085 | -0.0963 | 0.455 | 0.461 | 0.477 | 0.36 (inactive) | -0.0518 | 0.813 (inactive) | 0.935 (inactive) | 0.627 (inactive) | 0.489 (inactive) | 0.381 | 0.0279 (inactive) | 0.549 (inactive) | 0.595
2 | CO[C@H]1COC(=O)[C@H](C)COC(=O)[C@H](C)NC(=O)CC=C[C@H]1C | 0.108 | -1.34 (inactive) | 0.598 (inactive) | 0.611 (inactive) | -0.506 (inactive) | -0.237 | -0.0762 | 1.26 | 1.18 | 1.88 | 0.25 (inactive) | -0.101 | 0.212 (inactive) | 0.0618 (inactive) | -0.0422 (inactive) | -0.186 (inactive) | 0.0807 | 1.67 (inactive) | 0.299 (inactive) | -0.42
3 | O=C(NN=C1C[C@@H](O)[C@@H](O)[C@@H]2[C@@H]3C(=O)N(c4ccc(F)cc4F)C(=O)[C@@H]3CC[C@H]12)OCc1ccccc1 | -0.0874 | -0.845 (inactive) | 0.0604 (inactive) | -0.299 (inactive) | 0.139 (inactive) | 0.727 | -0.101 | 0.671 | 1.13 | -0.836 | 0.342 (inactive) | 0.207 | 10.1 (active) | 1.29 (inactive) | 0.497 (inactive) | 0.6 (inactive) | -0.262 | 0.317 (inactive) | 1.33 (inactive) | 0.866
4 | CO[C@@H]1COC(=O)[C@H](CCSC)NC(=O)CC=C[C@@H](C)COC(=O)[C@@H]2CCCN2C(=O)CC=C[C@H]1C | 0.186 | -0.501 (inactive) | 0.277 (inactive) | 0.0652 (inactive) | -1.38 (inactive) | -0.234 | -0.024 | 1.24 | 0.785 | 0.876 | -0.785 (inactive) | 0.224 | 0.911 (inactive) | 0.727 (inactive) | 0.537 (inactive) | 0.354 (inactive) | -0.235 | -2.15 (inactive) | -0.045 (inactive) | 0.887
5 | COCCNC(=O)OCC1CCCC2(CC(OC(=O)NCc3cccc4ccccc34)CC(CCC(=O)N[C@@H](C)C(=O)OC)O2)O1 (stereo not given in full) | 0.278 | -0.862 (inactive) | -0.496 (inactive) | 0.376 (inactive) | 1.47 (inactive) | 0.403 | -0.157 | 0.413 | 0.41 | 0.971 | 0.434 (inactive) | -0.198 | -1.58 (inactive) | -0.523 (inactive) | -1.28 (inactive) | 0.174 (inactive) | -0.582 | -0.155 (inactive) | 1.49 (inactive) | 2.08
6 | O=C(NN=C1C[C@@H](O)[C@@H](O)[C@@H]2[C@@H]3C(=O)N(Cc4ccc5c(c4)OCO5)C(=O)[C@@H]3CC[C@@H]12)OCc1ccccc1 | -0.0565 | -3.46 (inactive) | 0.156 (inactive) | 1.06 (inactive) | 0.0698 (inactive) | 0.485 | -0.183 | 0.234 | -0.0136 | -0.806 | -0.989 (inactive) | 0.184 | 6.62 (inactive) | -0.207 (inactive) | 0.465 (inactive) | -1.85 (inactive) | -0.0564 | -1.78 (inactive) | -1.08 (inactive) | -1.39
7 | CCC1=NOC(CCC2CC(OC(=O)NCc3cccc4c3OCO4)CC3(CCCC(COC(=O)NCCc4ccc(Cl)cc4)O3)O2)C1 (stereo not given) | -0.165 | -0.379 (inactive) | 0.612 (inactive) | -0.0755 (inactive) | -0.51 (inactive) | -0.136 | -0.0963 | 0.217 | 0.672 | 0.358 | 0.13 (inactive) | -0.103 | 0.78 (inactive) | -0.172 (inactive) | -0.747 (inactive) | -0.268 (inactive) | -0.695 | 1.28 (inactive) | 0.891 (inactive) | 0.984
8 | CCN1C(=O)[C@H]2[C@H]3[C@H](O)[C@H](O)CC(=NOC(C)CN4CCCc5nc(C)c(C)cc54)[C@@H]3CC[C@H]2C1=O (stereo not given in full) | 0.223 | 0.433 (inactive) | 1.17 (inactive) | -0.882 (inactive) | -0.271 (inactive) | -0.0317 | 0.134 | 0.46 | 0.456 | 0.906 | 0.223 (inactive) | 0.603 | 1.25 (inactive) | 0.59 (inactive) | -0.121 (inactive) | 0.588 (inactive) | -0.461 | -1 (inactive) | -0.772 (inactive) | -0.298
9 | C=CC[C@@H]1C=C[C@H](ON=CC[C@@H]2C=C[C@H](OC(C)=O)[C@@H](COC(C)=O)O2)[C@@H](CO)O1 | 0.521 | 0.0101 (inactive) | -0.325 (inactive) | -1.21 (inactive) | -0.66 (inactive) | 1.54 | 0.113 | -0.161 | 0.259 | 0.925 | 0.4 (inactive) | 0.455 | 0.551 (inactive) | 0.538 (inactive) | -0.0293 (inactive) | 0.393 (inactive) | 0.166 | -0.893 (inactive) | 0.319 (inactive) | 1.03
